Laboratory results: the supplement of paper PMC10849652
Of roughly 7,900 targets only a part is listed; those with a hit were picked by preference. About 0.6% of all pairs of compound and target were hits.

Columns and labels:
Test in all cases: log2 fold change, soluble protein after heating vs DMSO (PISA); higher = thermal stabilisation; K562 cells, 10 uM, 30 min; active = over 0.2 and 3.5 SD of the protein, either way, in both replicates (recomputed)
[1] = compound: C1COCCN1CCN2C3=CC=CC=C3N=C2NC(=O)C4=CC(=CC=C4)[N+](=O)[O-] [IRAK-1-4 Inhibitor I]
Method in brief: (§1)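 Soluble protein was quantified by TMTpro 16plex LC-MS/MS after channel sums were equalised. It was obtained as the supernatant after 21,000xg for 90 min from pooled aliquots of K562 cells (2×10^6 cells/mL, 10 μM compound, 30 min) heated for 3 min across 48°C-58°C and extracted in PBS with 0.5% NP-40 at 4°C. Thermal stability values are relative to control samples and come from duplicates. They are given as log2 fold changes.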

[2] = compound: C=CC(=O)N1CCC[C@@H](n2nc(-c3ccc(Oc4ccccc4)cc3)c3c(N)ncnc32)C1 [ibrutinib]
Method in brief: as §1

[3] = compound: CC(=O)c1cnc2ccc(-c3cc(Cl)c(O)c(Cl)c3)nc2c1N[C@H]1CC[C@H](CN(C)C)CC1
Method in brief: as §1

[4] = compound: CC(C)(C)Cn1c(N)nc2ccc(-c3[nH]c(C(C)(C)C)nc3-c3ccc(F)cc3)nc21 [ralimetinib]
Method in brief: as §1

[5] = compound: CC(C)(O)CC(=O)NCCn1ccc2ncnc(Nc3ccc(Oc4cccc(C(F)(F)F)c4)c(Cl)c3)c21
Method in brief: as §1

[6] = compound: CC(C)C1=C2N=C(C=C(N2N=C1)NCC3=CC=CC=C3)NCCCCCCN
Method in brief: as §1

[7] = compound: CC(C)C[C@@H](C=O)NC(=O)[C@H](CC(C)C)NC(=O)[C@H](CC(C)C)NC(=O)OCc1ccccc1
Method in brief: as §1

[8] = compound: CC(C)N(C[C@H]1O[C@@H](n2cnc3c(N)ncnc32)[C@H](O)[C@@H]1O)[C@H]1C[C@@H](CCc2nc3cc(C(C)(C)C)ccc3[nH]2)C1 [pinometostat]
Method in brief: as §1

[9] = compound: CC1=C(C(CC(=O)N1)C2=CC=C(C=C2)C(F)(F)F)C(=O)NC3=C(C=C4C(=C3)C=NN4)F
Method in brief: as §1

[10] = compound: CC1=C(C2=C(C=C1)C(=O)C3=CC=CC=C3N2CCCN)C
Method in brief: as §1

[11] = compound: CC1=C(C=C(C=C1)NC(=O)C2=CC(=CC=C2)C(C)(C)C#N)NC3=CC4=C(C=C3)N=CN(C4=O)C
Method in brief: as §1

[12] = compound: CC1=C(C=C(C=C1)NC(=O)C2=CC(=CC=C2)N(C)C)NC(=O)C3=CC=C(C=C3)O
Method in brief: as §1

[13] = compound: CC1=CC=C(C=C1)SC2=C3C=C(SC3=CN=C2)C(=O)N
Method in brief: as §1

[14] = compound: CC1=NC(=CC=C1)C2=C(N=C(N2)C(C)(C)C)C3=CC4=NC=CN=C4C=C3
Method in brief: as §1

[15] = compound: CCCCN(Cc1ccc(C(=O)NO)cc1)C(=O)Nc1ccccc1 [Nexturastat A]
Method in brief: as §1

[16] = compound: CCCS(=O)(=O)Nc1ccc(F)c(C(=O)c2c[nH]c3ncc(-c4ccc(Cl)cc4)cc23)c1F [vemurafenib]
Method in brief: as §1

[17] = compound: CCCS(=O)(=O)Nc1ccc(F)c(C(=O)c2c[nH]c3ncc(Cl)cc23)c1F
Method in brief: as §1

[18] = compound: CCCc1cc(C)[nH]c(=O)c1CNC(=O)c1cc(-c2ccnc(N3CCN(C)CC3)c2)cc2c1cnn2C(C)C
Method in brief: as §1

[19] = compound: CCN(CC)Cc1ccc2cc(COC(=O)Nc3ccc(C(=O)NO)cc3)ccc2c1 [givinostat]
Method in brief: as §1

[20] = compound: CCN(CCCOc1ccc2c(Nc3cc(CC(=O)Nc4cccc(F)c4)[nH]n3)ncnc2c1)CCOP(=O)(O)O [barasertib]
Method in brief: as §1

Measured: log2 fold change

GAPVD1 isoform 6 (UniProt Q14C86)
Sequence of UniProt Q14C86 (Q14C86 whole entry, looked up): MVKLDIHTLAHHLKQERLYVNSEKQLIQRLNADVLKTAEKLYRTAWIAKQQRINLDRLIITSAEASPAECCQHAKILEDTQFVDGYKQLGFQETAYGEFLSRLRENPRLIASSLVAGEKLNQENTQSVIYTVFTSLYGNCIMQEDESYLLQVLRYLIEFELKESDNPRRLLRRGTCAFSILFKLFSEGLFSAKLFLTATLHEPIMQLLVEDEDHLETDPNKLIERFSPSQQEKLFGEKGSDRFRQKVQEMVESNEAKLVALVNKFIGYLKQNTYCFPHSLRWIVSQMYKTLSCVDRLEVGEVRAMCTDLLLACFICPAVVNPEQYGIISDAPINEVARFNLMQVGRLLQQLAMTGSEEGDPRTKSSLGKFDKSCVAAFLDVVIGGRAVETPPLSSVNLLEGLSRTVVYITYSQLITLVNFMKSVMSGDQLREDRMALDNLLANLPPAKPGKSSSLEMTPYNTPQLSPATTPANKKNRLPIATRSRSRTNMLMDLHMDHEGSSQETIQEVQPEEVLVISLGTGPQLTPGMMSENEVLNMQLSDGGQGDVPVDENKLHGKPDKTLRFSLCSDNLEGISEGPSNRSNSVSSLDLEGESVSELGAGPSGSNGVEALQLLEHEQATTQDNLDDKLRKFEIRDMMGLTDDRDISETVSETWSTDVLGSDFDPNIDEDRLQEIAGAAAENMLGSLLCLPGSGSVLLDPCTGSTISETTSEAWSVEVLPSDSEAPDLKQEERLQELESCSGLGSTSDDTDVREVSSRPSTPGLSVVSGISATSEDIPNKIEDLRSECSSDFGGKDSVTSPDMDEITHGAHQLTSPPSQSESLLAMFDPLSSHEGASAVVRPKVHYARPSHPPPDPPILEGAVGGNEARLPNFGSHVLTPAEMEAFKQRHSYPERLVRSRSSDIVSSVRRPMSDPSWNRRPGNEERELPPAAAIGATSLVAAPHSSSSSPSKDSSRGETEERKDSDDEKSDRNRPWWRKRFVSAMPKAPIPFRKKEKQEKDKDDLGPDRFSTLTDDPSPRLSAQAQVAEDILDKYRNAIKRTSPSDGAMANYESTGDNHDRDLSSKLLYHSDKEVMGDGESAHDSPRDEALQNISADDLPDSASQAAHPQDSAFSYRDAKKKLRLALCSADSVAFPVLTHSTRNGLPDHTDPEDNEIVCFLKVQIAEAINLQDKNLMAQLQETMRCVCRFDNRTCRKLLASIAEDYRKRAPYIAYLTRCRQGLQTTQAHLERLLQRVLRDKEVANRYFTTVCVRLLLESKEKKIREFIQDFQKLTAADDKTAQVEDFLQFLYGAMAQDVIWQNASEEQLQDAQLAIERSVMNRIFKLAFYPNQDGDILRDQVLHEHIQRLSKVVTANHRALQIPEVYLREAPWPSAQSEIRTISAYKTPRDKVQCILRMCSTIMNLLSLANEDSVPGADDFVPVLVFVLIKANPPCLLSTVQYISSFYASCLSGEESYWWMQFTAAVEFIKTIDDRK
active: [6] -0.278
inactive: [1] -0.044 | [2] -0.087 | [3] 0.005 | [4] 0.056 | [5] -0.111 | [7] 0.037 | [8] 0.094 | [9] 0.003 | [10] -0.003 | [11] 0.004 | [12] -0.041 | [13] 0.046 | [14] 0.019 | [15] 0.025 | [16] 0.007 | [17] 0.13 | [18] 0.047 | [19] 0.047 | [20] 0.034

GBE1 (UniProt Q04446)
Sequence of UniProt Q04446 (Q04446 whole entry, looked up): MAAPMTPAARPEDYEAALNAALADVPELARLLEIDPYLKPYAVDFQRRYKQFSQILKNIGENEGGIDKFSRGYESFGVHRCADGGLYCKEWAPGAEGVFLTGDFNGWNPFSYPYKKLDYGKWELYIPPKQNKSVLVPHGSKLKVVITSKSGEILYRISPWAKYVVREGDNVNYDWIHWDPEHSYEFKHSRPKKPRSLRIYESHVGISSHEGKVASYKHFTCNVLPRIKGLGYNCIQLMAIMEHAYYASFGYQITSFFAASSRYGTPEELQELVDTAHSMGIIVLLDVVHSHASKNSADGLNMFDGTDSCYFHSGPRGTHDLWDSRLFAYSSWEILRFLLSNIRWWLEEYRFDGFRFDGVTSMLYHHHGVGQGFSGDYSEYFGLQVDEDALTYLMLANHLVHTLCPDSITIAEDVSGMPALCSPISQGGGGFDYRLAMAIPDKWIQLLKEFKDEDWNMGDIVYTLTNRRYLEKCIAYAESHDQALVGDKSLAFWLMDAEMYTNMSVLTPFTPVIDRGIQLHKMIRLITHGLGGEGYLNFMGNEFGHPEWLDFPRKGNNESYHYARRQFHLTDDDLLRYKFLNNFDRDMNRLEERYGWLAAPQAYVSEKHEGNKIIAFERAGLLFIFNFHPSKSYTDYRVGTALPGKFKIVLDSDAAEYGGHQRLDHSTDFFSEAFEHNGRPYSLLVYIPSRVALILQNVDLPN
inactive: [1] -0.241 | [2] -0.026 | [3] -0.102 | [4] 0.051 | [5] -0.074 | [6] -0.23 | [7] 0.027 | [8] 0.186 | [10] 0.04 | [12] 0.08 | [13] 0.128 | [14] 0.014 | [15] 0 | [16] 0.162 | [17] 0.065 | [18] 0.005 | [19] 0.038 | [20] 0.109

HS1BP3 (UniProt Q53T59)
Sequence of UniProt Q53T59 (Q53T59 whole entry, looked up): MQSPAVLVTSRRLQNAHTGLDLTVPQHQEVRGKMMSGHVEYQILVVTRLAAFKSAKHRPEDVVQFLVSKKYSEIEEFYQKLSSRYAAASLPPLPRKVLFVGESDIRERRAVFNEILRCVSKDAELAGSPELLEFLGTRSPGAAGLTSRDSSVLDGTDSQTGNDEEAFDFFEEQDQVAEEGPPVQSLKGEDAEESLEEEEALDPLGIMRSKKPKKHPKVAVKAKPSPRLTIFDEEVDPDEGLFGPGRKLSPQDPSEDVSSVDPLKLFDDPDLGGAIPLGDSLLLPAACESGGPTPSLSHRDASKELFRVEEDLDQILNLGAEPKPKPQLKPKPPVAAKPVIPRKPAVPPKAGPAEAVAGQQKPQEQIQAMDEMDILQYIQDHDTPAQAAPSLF
inactive: [1] 0.004 | [2] -0.029 | [3] -0.117 | [4] 0.038 | [5] -0.059 | [6] -0.038 | [7] 0.086 | [8] -0.002 | [9] 0.004 | [11] 0.023 | [12] -0.045 | [13] -0.109 | [14] -0.046 | [15] 0.052 | [16] 0.132 | [17] 0.021 | [19] 0.111 | [20] 0.047

HSPA2 (UniProt P54652)
Sequence of UniProt P54652 (P54652 whole entry, looked up): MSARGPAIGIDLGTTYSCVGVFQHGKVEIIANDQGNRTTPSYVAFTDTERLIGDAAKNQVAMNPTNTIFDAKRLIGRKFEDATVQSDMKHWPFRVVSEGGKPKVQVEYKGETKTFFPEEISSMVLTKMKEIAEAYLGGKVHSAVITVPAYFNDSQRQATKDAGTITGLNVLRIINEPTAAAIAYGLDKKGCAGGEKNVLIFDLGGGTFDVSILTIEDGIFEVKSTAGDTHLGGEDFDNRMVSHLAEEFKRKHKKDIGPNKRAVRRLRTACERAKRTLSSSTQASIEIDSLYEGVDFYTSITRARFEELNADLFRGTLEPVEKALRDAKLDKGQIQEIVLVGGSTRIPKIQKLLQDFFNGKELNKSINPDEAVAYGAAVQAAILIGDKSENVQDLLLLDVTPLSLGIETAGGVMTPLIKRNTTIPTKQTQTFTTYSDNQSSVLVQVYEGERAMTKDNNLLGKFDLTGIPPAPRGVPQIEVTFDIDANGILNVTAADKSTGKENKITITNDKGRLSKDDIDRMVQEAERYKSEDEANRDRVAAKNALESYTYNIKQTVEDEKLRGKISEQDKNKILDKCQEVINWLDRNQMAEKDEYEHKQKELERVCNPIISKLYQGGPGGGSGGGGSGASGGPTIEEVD
inactive: [1] 0.008 | [2] -0.006 | [3] -0.28 | [4] 0.01 | [7] 0.041 | [8] 0.05 | [9] 0.023 | [11] -0.109 | [12] 0.046 | [14] -0.039 | [18] 0.057 | [19] 0.13 | [20] -0.004
active: [6] -0.441

HMGN1 (UniProt P05114)
Sequence of UniProt P05114 (P05114 whole entry, looked up): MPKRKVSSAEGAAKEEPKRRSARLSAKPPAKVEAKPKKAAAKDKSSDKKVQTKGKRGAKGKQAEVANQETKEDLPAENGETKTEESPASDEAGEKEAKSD
inactive: [1] -0.006 | [2] 0.049 | [3] 0.064 | [4] 0.032 | [5] 0.166 | [6] 0.148 | [7] 0.042 | [8] -0.022 | [9] 0.014 | [11] 0.056 | [12] 0.027 | [13] -0.048 | [14] 0.078 | [15] -0.017 | [16] 0.004 | [17] -0.064 | [18] -0.033 | [19] -0.119 | [20] -0.06
active: [10] 0.294

HDAC2 (UniProt Q92769)
Sequence of UniProt Q92769 (Q92769 whole entry, looked up): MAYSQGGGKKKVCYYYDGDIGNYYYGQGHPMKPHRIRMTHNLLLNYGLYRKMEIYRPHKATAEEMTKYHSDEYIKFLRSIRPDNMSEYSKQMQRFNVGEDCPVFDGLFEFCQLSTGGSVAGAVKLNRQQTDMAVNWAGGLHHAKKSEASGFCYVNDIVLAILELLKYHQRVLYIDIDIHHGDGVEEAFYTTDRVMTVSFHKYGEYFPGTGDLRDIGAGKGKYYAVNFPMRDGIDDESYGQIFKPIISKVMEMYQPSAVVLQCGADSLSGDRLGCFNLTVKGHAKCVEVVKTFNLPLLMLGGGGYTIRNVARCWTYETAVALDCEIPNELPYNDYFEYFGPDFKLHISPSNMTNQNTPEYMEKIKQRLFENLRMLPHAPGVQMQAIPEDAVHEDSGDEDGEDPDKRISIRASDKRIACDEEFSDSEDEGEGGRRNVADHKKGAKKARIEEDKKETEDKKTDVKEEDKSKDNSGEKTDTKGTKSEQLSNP
inactive: [1] 0 | [2] -0.015 | [3] -0.046 | [4] -0.004 | [5] 0.01 | [6] 0.007 | [7] -0.04 | [8] -0.01 | [9] -0.006 | [10] 0 | [11] -0.051 | [12] -0.001 | [13] 0.015 | [14] -0.006 | [16] -0.005 | [17] 0.019 | [18] -0.018 | [20] -0.039
active: [15] 0.856

GLYR1 (UniProt Q49A26)
Sequence of UniProt Q49A26 (Q49A26 whole entry, looked up): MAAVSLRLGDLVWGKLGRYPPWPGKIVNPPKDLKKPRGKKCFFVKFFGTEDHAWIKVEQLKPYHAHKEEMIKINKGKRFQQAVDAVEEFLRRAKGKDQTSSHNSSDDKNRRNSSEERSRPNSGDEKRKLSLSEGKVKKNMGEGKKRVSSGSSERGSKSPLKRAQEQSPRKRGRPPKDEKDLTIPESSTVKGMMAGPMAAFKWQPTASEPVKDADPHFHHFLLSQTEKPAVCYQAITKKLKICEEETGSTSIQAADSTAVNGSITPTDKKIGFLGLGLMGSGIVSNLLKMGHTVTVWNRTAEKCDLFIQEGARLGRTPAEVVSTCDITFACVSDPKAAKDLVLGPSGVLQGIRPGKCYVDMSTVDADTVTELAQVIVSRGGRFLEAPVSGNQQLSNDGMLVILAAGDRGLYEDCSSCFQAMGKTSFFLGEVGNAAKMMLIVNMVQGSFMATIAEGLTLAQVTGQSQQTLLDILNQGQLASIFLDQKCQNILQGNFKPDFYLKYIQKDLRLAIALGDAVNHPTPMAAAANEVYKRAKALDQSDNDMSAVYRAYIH
active: [15] 0.375
inactive: [1] -0.067 | [2] -0.074 | [3] 0.054 | [4] 0.088 | [5] 0.093 | [6] -0.057 | [7] 0.09 | [8] 0.111 | [9] -0.076 | [10] -0.016 | [11] 0.039 | [12] 0.032 | [13] -0.125 | [14] -0.06 | [16] 0.054 | [17] 0.009 | [18] 0.085 | [19] 0.091 | [20] 0.136

GLA (UniProt P06280)
Sequence of UniProt P06280 (P06280 whole entry, looked up): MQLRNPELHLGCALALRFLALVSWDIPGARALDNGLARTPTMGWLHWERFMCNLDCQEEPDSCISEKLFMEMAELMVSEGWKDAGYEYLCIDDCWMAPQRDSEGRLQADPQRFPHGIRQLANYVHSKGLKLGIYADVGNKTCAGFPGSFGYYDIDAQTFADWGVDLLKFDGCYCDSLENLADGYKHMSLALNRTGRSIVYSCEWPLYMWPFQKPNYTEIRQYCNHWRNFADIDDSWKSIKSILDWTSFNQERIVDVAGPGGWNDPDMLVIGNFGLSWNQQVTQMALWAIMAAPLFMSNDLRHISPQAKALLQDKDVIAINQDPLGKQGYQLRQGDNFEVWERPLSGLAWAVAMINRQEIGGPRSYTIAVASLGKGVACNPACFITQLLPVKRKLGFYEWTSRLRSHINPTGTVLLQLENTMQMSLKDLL
inactive: [1] 0.034 | [2] 0.026 | [3] -0.031 | [4] -0.05 | [5] -0.052 | [6] -0.199 | [7] 0.015 | [8] 0.02 | [9] 0.052 | [10] -0.051 | [11] -0.016 | [12] 0.027 | [13] -0.001 | [14] 0.011 | [15] 0.005 | [16] -0.009 | [17] -0.038 | [18] -0.039 | [19] 0.04 | [20] 0.005
